Measurements published in PubChem BioAssay (NCATS).
Records with an inconclusive call do not appear. A call without a number means that no potency is given here. Calls of active or inactive are those of the source. Calls come from the whole dose curve; as a rule, active = well fitted inhibition curve with a large enough effect; inconclusive = small, poorly fitted or top-dose-only effect; inactive = flat fitted curve, though single readings scatter.

Experiments:
Test in all cases: qHTS profiling for inhibitors of Plasmodium falciparum proliferation (AID 504749); note: nearly all actives have a fitted effect of over 60% in size
Conditions in all cases: P. falciparum in erythrocytes, SYBR Green DNA, 72 h; series mostly up to 28.7 µM
[1] = test system: CP238
In short: (§1)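 In a 72 h erythrocytic culture (37 C, humidified, 5% CO2) at 2.5% hematocrit and 0.3% starting parasitemia, compounds were tested; SYBR Green I in detergent lysis buffer stained parasite DNA overnight.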

[2] = test system: CP247
In short: as §1

[3] = test system: CP250
In short: as §1

[4] = test system: CP252
In short: as §1

[5] = test system: CP256
In short: as §1

[6] = test system: CP260
In short: as §1

[7] = test system: CP265
In short: as §1

[8] = test system: CP266
In short: as §1

[9] = test system: CP268
In short: as §1

[10] = test system: CP269
In short: as §1

[11] = test system: CP286
In short: as §1

[12] = test system: CP291
In short: as §1

[13] = test system: CP297
In short: as §1

[14] = test system: CP305
In short: as §1

[15] = test system: CP315
In short: as §1

[16] = test system: CP325
In short: as §1

[17] = test system: CP329
In short: as §1

[18] = test system: CP335
In short: as §1

[19] = test system: DFO2036
In short: as §1

[20] = test system: CP262
In short: as §1
Potency is the fitted concentration of half-maximal effect.

Structure (SMILES)	Potency [1]	Potency [2]	Potency [3]	Potency [4]	Potency [5]	Potency [6]	Potency [7]	Potency [8]	Potency [9]	Potency [10]	Potency [11]	Potency [12]	Potency [13]	Potency [14]	Potency [15]	Potency [16]	Potency [17]	Potency [18]	Potency [19]	Potency [20]
Cc1scc2c1N(C(=O)CN1CCN(C)CC1)c1ccccc1NC2=O	inactive	inactive	inactive	inactive	inactive	inactive	inactive	inactive	inactive	inactive	inactive	inactive	inactive	inactive	inactive	inactive	inactive	inactive	inactive	
CC(N=C(NC#N)Nc1ccncc1)C(C)(C)C (stereo not given)	inactive	inactive	inactive	inactive	inactive	inactive	inactive	inactive	inactive	inactive	inactive	inactive	inactive	inactive	inactive	inactive	inactive	inactive	inactive	
CCOC(=O)C1=C(C)NC(C)=C(C(=O)OC)C1c1cccc(Cl)c1Cl (stereo not given)	inactive	inactive	inactive	inactive	inactive	inactive	inactive	inactive	inactive	inactive	inactive		inactive	inactive	inactive	inactive			inactive	inactive
CCN(CC)CCNC(=O)c1ccc(NC(C)=O)cc1	inactive	inactive	inactive	inactive	inactive	inactive	inactive		inactive	inactive	inactive	inactive	inactive	inactive	inactive	inactive	inactive	inactive	inactive	inactive
CCCCOCCOCCOCc1cc2c(cc1CCC)OCO2	inactive	inactive	inactive	inactive	inactive	inactive	inactive		inactive	inactive	inactive	inactive	inactive	inactive	inactive	inactive	inactive	inactive	inactive	inactive
CCN1CCc2nc(N)oc2CC1	inactive	inactive	inactive	inactive	inactive	inactive	inactive	inactive		inactive	inactive	inactive	inactive	inactive	inactive	inactive	inactive	inactive	inactive	inactive
CC(C(=O)O)c1ccc(CC2CCCC2=O)cc1 (stereo not given)	inactive	inactive	inactive	inactive	inactive	inactive	inactive	inactive	inactive	inactive	inactive	inactive	inactive	inactive	inactive	inactive	inactive	inactive	inactive	inactive
Cc1ccc(=O)n(-c2ccccc2)c1	inactive	inactive	inactive	inactive	inactive	inactive	inactive		inactive	inactive	inactive	inactive	inactive	inactive	inactive	inactive	inactive	inactive	inactive	inactive
O=C(O)CN(CCN(CC(=O)O)CC(=O)O)CCN(CC(=O)O)CC(=O)O	inactive	inactive	inactive	inactive	11.2 µM (active)	inactive		inactive		inactive	inactive		inactive		inactive	inactive	inactive	inactive	inactive	
CN(C)C/C=C(/c1ccc(Br)cc1)c1cccnc1	inactive	inactive	inactive	inactive	inactive	inactive	inactive	inactive	inactive	inactive	inactive			inactive	inactive	inactive	inactive	inactive	inactive	inactive
CCCCNc1ccc(C(=O)OCCN(C)C)cc1	inactive	inactive	inactive	inactive	inactive	inactive	inactive		inactive	inactive	inactive	inactive	inactive	inactive	inactive			inactive		inactive
CNC1(C)C2CCC(C2)C1(C)C (stereo not given)	inactive	inactive	inactive	inactive	inactive	inactive	inactive	inactive	inactive	inactive	inactive	inactive	inactive	inactive	inactive	inactive	inactive		inactive	inactive
CCN(CC)CCNC(=O)c1cc(S(C)(=O)=O)ccc1OC	inactive	inactive	inactive	inactive	inactive	inactive	inactive				inactive							inactive	inactive	inactive
CCO/C([O-])=N/c1c[n+](N2CCOCC2)no1	inactive	inactive	inactive	inactive	inactive	inactive	inactive	inactive	inactive	inactive	inactive	inactive	inactive	inactive	inactive		inactive	inactive	inactive	inactive
CN1CCN(CC(=O)N2c3ccccc3C(=O)Nc3cccnc32)CC1	inactive	inactive	inactive	inactive	inactive	inactive	inactive		inactive	inactive	inactive	inactive		inactive	inactive	inactive	inactive	inactive	inactive	inactive
Cc1ccc(Cl)c(Nc2ccccc2C(=O)O)c1Cl	inactive	inactive	inactive	inactive	inactive		inactive	inactive	inactive	inactive	inactive	inactive	inactive	inactive		inactive	inactive	inactive	inactive	inactive
CCN(Cc1ccncc1)C(=O)C(CO)c1ccccc1 (stereo not given)	inactive	inactive	inactive	inactive	inactive	inactive	inactive	inactive	inactive	inactive	inactive	inactive	inactive	inactive	inactive	inactive	inactive	inactive	inactive	inactive
Cc1ccc(S(=O)(=O)NC(=O)NN2CCCCCC2)cc1	inactive	inactive	inactive	inactive	inactive	inactive	inactive	inactive	inactive	inactive	inactive	inactive	inactive	inactive	inactive	inactive	inactive	inactive	inactive	
OCCN1CCN(CCCN2c3ccccc3C=Cc3ccccc32)CC1	11.2 µM (active)	5.01 µM (active)	6.31 µM (active)	6.31 µM (active)	3.55 µM (active)	5.01 µM (active)	4.47 µM (active)	13.5 µM (active)	13.5 µM (active)	9.53 µM (active)	7.08 µM (active)	12 µM (active)	12 µM (active)	10.7 µM (active)		8.49 µM (active)		6.75 µM (active)	11.2 µM (active)	6.75 µM (active)
CCNC(=O)N1CCN(CCCC(c2ccc(F)cc2)c2ccc(F)cc2)CC1	3.16 µM (active)	1 µM (active)	1 µM (active)	3.98 µM (active)	0.794 µM (active)	3.16 µM (active)	0.794 µM (active)	6.01 µM (active)	2.39 µM (active)	5.36 µM (active)	2.24 µM (active)	6.01 µM (active)	6.01 µM (active)	6.01 µM (active)	6.75 µM (active)	2.13 µM (active)		1.9 µM (active)	2.51 µM (active)	3.01 µM (active)
Cc1cc(C)c(/C=C2\C(=O)Nc3ccccc32)[nH]1	inactive	inactive	inactive	inactive	inactive	inactive	inactive	inactive	inactive	inactive	inactive	inactive	inactive	inactive	inactive	inactive	inactive	inactive	inactive	inactive
CCCN(CCC)CCc1cccc2c1CC(=O)N2	inactive	inactive	inactive	inactive	inactive	inactive	inactive	inactive	inactive	inactive	inactive	inactive	inactive	inactive	inactive	inactive	inactive		inactive	inactive
